Experimental data from the supplement of paper PMC12350171.
Structures can show the parent of a compound that is named as a salt. A number with no mark means an inactive call.

Assays:
Details in all cases: 20 µM
[1] = system: Salmonella enterica typhimurium; experiment: growth AUC normalised to DMSO control (fraction of control); higher = less growth inhibition, active = hit call of the paper
Outline: (§1)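 Hemin and NAD were added to the medium for Haemophilus parainfluenzae. All pathogens, after two anaerobic passages, were inoculated at a starting OD578 of 0.01 into pre-reduced mGAM plates with 20 μM compound and 1% DMSO under breathable seals, and OD578 was read hourly for 24 h in three biological replicates. AUC of each growth curve was obtained with the trapezoidal rule up to the exponential-to-stationary transition and normalised to DMSO controls from the same plate.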

[2] = system: Shigella flexneri; experiment: as above
Outline: as §1

[3] = system: Vibrio cholerae; experiment: as above
Outline: as §1

[4] = system: Yersinia pseudotuberculosis; experiment: as above
Outline: as §1

[5] = system: P. vulgatus RND KO; experiment: growth AUC normalised to DMSO control (median) (fraction of control); higher = less growth inhibition, active = hit call of the paper
Outline: (§2)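 Each strain went through two overnight passages under anaerobic conditions before growth in mGAM in 96-well plates, starting at OD578 0.01, with each compound from the approved-drug library at 20 μM and 1% DMSO. Inside an anaerobic incubator, OD578 was recorded every hour for 24 h. Growth curves were cut off at entry into stationary phase, and the area under the curve was calculated by the trapezoidal rule and normalised to vehicle wells on the same plate. Reported values are medians of three biological replicates.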

[6] = system: P. vulgatus WT; experiment: as above
Outline: as §2

[7] = system: S. enterica typhimurium WT; experiment: as above
Outline: as §2

[8] = system: S. enterica typhimurium tolC KO; experiment: as above
Outline: as §2
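Wherever growth AUC normalised to DMSO control (median) is given: active when median AUC fell below 0.1.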

Compound | growth AUC normalised to DMSO control [1] | growth AUC normalised to DMSO control [2] | growth AUC normalised to DMSO control [3] | growth AUC normalised to DMSO control [4] | growth AUC normalised to DMSO control [5] | growth AUC normalised to DMSO control [6] | growth AUC normalised to DMSO control [7] | growth AUC normalised to DMSO control [8]
NCCNCCNCCNCCN [Tetraethylenepentamine pentahydrochloride] | 0.99 | 0.972 | 0.979 | 0.998 | 0.998 | 0.995 | 1.01 | 1
CC(C)(Oc1ccc(Cl)cc1)C(=O)O [Clofibric acid] | 0.995 | 1 | 0.986 | 0.996 | 0.998 | 1.01 | 0.996 | 1
COC1=C(OC)C(=O)C(CCCCCCCCCCO)=C(C)C1=O [Idebenone] | 1.02 | 1.01 | 0.989 | 1.02 | 0.913 | 0.95 | 1.01 | 0.972
C[C@H](CCC(=O)O)[C@H]1CC[C@H]2[C@@H]3C(=O)C[C@@H]4CC(=O)CC[C@]4(C)[C@H]3CC(=O)[C@]12C [Dehydrocholic acid] | 0.98 | 0.968 | 0.983 | 0.957 | 1.01 | 0.983 | 0.999 | 0.66
CC(C)NCC(O)c1ccc(O)c(O)c1 (single isomer, unassigned; (-)) [(-) Isoproterenol hydrochloride] | 1.01 | 1.03 | 1.05 | 1.02 | 0.979 | 0.967 | 1 | 0.992
Nc1ccn([C@H]2CC[C@@H](CO)O2)c(=O)n1 [Zalcitabine] | 1.02 | 1.02 | 1.06 | 1.04 | 1.04 | 1.06 | 1 | 1.01
CCn1nc(C(=O)O)c(=O)c2cc3c(cc21)OCO3 [Cinoxacin] | 0.0189 (active) | 0.0786 (active) | 0.0544 (active) | 0.0459 (active) | 1 | 1.01 | 0.0574 (active) | 0.0349 (active)
CN(N=O)C(=O)N[C@H]1C(O)O[C@H](CO)[C@@H](O)[C@@H]1O (mixture of isomers) [Streptozotocin] | 0.659 (active) | 0.0254 (active) | 0.141 (active) | 0.0388 (active) | 0.0955 (active) | 0.0778 (active) | 0.725 | 0.694
CCCN(CCC)S(=O)(=O)c1ccc(C(=O)O)cc1 [Probenecid] | 1.02 | 1.03 | 1.02 | 1.02 | 1 | 1.02 | 1.02 | 0.895
CCc1nc(N)nc(N)c1-c1ccc(Cl)cc1 [Pyrimethamine] | 0.915 (active) | 0.851 (active) | 0.908 | 0.932 | 0.57 | 0.288 | 0.93 | 0.66
COc1ccc(NS(=O)(=O)c2ccc(N)cc2)nn1 [Sulfamethoxypyridazine] | 1.02 | 1.04 | 1.03 | 0.996 | 1.02 | 1.04 | 1.01 | 0.986
CCN(CCO)CCCC(C)Nc1ccnc2cc(Cl)ccc12 (stereo unspecified) [Hydroxychloroquine sulfate] | 1 | 0.988 | 1.01 | 1.01 | 1.02 | 1.01 | 1 | 0.995
C[N+](C)(C)CCOC(N)=O [Carbachol chloride] | 1.03 | 1.07 | 1.08 | 1.01 | 1.09 | 1.05 | 1.01 | 1.01
COc1ccc([C@@H]2CC(=O)c3c(O)cc(O[C@@H]4O[C@H](CO[C@@H]5O[C@@H](C)[C@H](O)[C@@H](O)[C@H]5O)[C@@H](O)[C@H](O)[C@H]4O)cc3O2)cc1O [Hesperidin] | 1.03 | 1.04 | 1.07 | 1.01 | 1.03 | 1 | 1 | 1.01
CC(=O)OCC(=O)[C@@]1(O)CC[C@H]2[C@@H]3CCC4=CC(=O)CC[C@]4(C)[C@H]3[C@@H](O)C[C@@]21C [Cortisol acetate] | 1.03 | 0.997 | 1 | 1 | 1 | 1.03 | 1.01 | 1
C[C@H]1C[C@H]2[C@@H]3CCC4=CC(=O)C=C[C@]4(C)[C@@]3(F)[C@@H](O)C[C@]2(C)[C@@]1(O)C(=O)CO [Betamethasone] | 0.985 | 0.957 | 0.979 | 0.988 | 0.986 | 0.98 | 1 | 0.991
CC1(C)S[C@@H]2[C@H](NC(=O)[C@H](C(=O)O)c3ccsc3)C(=O)N2[C@H]1C(=O)O [Ticarcillin sodium] | 0.00595 (active) | 0.178 (active) | 0.116 (active) | 0.0593 (active) | 0.00834 (active) | 0.0131 (active) | 0.00844 (active) | 0.0028 (active)
CC(=O)N(CC(O)CN(C(C)=O)c1c(I)c(C(=O)NCC(O)CO)c(I)c(C(=O)NCC(O)CO)c1I)c1c(I)c(C(=O)NCC(O)CO)c(I)c(C(=O)NCC(O)CO)c1I (stereo unspecified) [Iodixanol] | 0.977 | 0.943 | 0.99 | 0.977 | 1 | 0.98 | 0.996 | 1
CC(CN(C)C)CN1c2ccccc2Sc2ccccc21 (stereo unspecified) [Trimeprazine tartrate] | 0.988 | 0.952 | 0.895 | 0.999 | 0.799 | 0.792 | 1 | 0.972
Clc1ccc2c(c1)C(N1CCNCC1)=Nc1ccccc1O2 [Amoxapine] | 0.988 | 1.01 | 0.8 (active) | 1.01 | 0.795 | 0.759 | 1.01 | 0.972
NC12CC3CC(CC(C3)C1)C2 [Adamantamine fumarate] | 1.02 | 1.06 | 1.03 | 1 | 1.04 | 1.08 | 0.996 | 0.996
CNCCc1ccccn1 [Betahistine mesylate] | 0.997 | 0.976 | 0.985 | 1.01 | 1 | 1 | 1.02 | 1.01
CCN(CC)CCCC(C)Nc1c2ccc(Cl)cc2nc2ccc(OC)cc12 (stereo unspecified) [Quinacrine dihydrochloride hydrate] | 0.957 | 0.933 | 1.04 | 0.996 | 1.01 | 0.986 | 0.99 | 0.978
NCC[C@H](O)C(=O)N[C@@H]1C[C@H](N)[C@@H](O[C@H]2O[C@H](CN)[C@@H](O)[C@H](O)[C@H]2O)[C@H](O)[C@H]1O[C@H]1O[C@H](CO)[C@@H](O)[C@H](N)[C@H]1O [Amikacin hydrate] | 0.922 (active) | 0.985 | 1.01 | 0.122 (active) | 1.02 | 1.04 | 1 | 0.995
Cc1ncc([N+](=O)[O-])n1CC(O)CCl (stereo unspecified) [Ornidazole] | 0.995 | 0.987 | 1.01 | 0.964 | 0.0124 (active) | 0.00943 (active) | 0.99 | 0.99
CCCCOc1ccc(CC(=O)NO)cc1 [Bufexamac] | 0.996 | 0.974 | 1.01 | 0.956 | 1.01 | 0.991 | 0.997 | 0.967
CCOC(=O)[C@H](CCc1ccccc1)N[C@@H](C)C(=O)N1CCC[C@H]1C(=O)O [Enalapril maleate] | 1 | 1.04 | 1.03 | 1.02 | 1 | 1.02 | 1.01 | 0.997
